Source: PubChem (Milwaukee Institute for Drug Discovery)
A selection: hits, their analogues and other compounds. The true share with any hit is near 6.8%.
Cy5 interf NS3h – Cy5 fluorescence quenchers or enhancers, artefact control for HCV NS3 helicase inhibitor project, biochemical, ChemBridge library, Cy5 readout. AID 720488, 2013. 16,000 compounds, 6% hits. Cy5-dT15 DNA with NS3h, fluorescence interference; actives lie on both sides; signal over control mean, under 1 quenches. fluorescence interference ratio at 100 µM;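 active means compound fluorescence over control fluorescence at most 0.8, a quencher, or at least a set upper limit, an enhancer; inactive means ratio between 0.8 and the set upper limit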
HCV NS3h FP – HCV NS3 helicase inhibitors, primary screen, biochemical, fluorescence polarization, ChemBridge library | Hepatitis C virus NS3 helicase | NS3h Cy5-dT15 DNA binding | 16,000 compounds, 1.6% hits | inhibition, % at 100 µM;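 active means inhibition above the average over every tested compound plus 3 SD, cut at about 40% in these data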
Hits are given with their value; – = inactive.

SMILES | Cy5 interf NS3h | HCV NS3h FP
CCCc1n[nH]c2c1/C(=N/O)CC(C)(C)C2 | – | –
NS(=O)(=O)c1ccc(-c2ccc(/C=C3/C(=O)NN(c4cccc(Cl)c4)C3=O)o2)cc1 | – | –
CC(=O)c1ccc(NC(=O)c2ccc3c(c2)OCCO3)cc1 | – | –
Cc1ccc(S(=O)(=O)NCCNc2cc(Cl)ccc2[N+](=O)[O-])cc1 | – | –
COC(=O)c1ccccc1-c1ccc(/C=C2\C(=O)NN(c3ccccc3)C2=O)o1 | – | –
COc1ccc(NC(=O)/C(C#N)=C\c2cc(C)n(-c3ccc([N+](=O)[O-])cc3)c2C)cc1 | – | –
Cc1ccc(-c2nc3cc(Cl)ccc3o2)cc1NC(=O)c1ccc2c(c1)OCCO2 | – | –
CC(C)(C)CC(C)(C)N=C1NS(=O)(=O)c2cc([N+](=O)[O-])ccc21 | 0.613 | –
COC(=O)c1ccc(N2C(=O)c3ccccc3C2=O)cc1 | – | –
Cc1cc2c(cc1Br)NC(=O)C2=O | 0.76 | –
O=C(c1cnn2c1NC(c1ccco1)CC2C(F)(F)F)N1CCN(Cc2ccccc2)CC1 (centres undefined) | 0.7 | –
CCCCCCN1C(=O)C(=O)C(=C(O)c2ccccc2)C1c1ccc(F)cc1 (centres undefined) | – | –
O=C(Nc1ccc(Cl)cc1)c1cc2ccccc2cc1O | – | –
O=C1S/C(=C/c2ccc3c(c2)OCO3)C(=O)N1CN1CCCC1 | 0.573 | –
Cc1ccc(-c2ccc(/C=C3\C(=O)NN(c4ccccc4)C3=O)o2)c([N+](=O)[O-])c1 | – | –
CC(C)N=C1NS(=O)(=O)c2cc([N+](=O)[O-])ccc21 | – | –
C=CCOc1ccc(C=C2C(=O)NC(=O)NC2=O)cc1OC | – | –
O=C(NC(Cc1ccccc1)C(=O)Nc1ccccc1)OCc1ccccc1 (centres undefined) | 0.683 | –
O=C(Nc1nccs1)c1cccc(N2C(=O)c3ccccc3C2=O)c1 | 1.22 | –
COc1ccc(/C(N)=N\OC(=O)COc2ccc3ccccc3c2)cc1 | – | –
COc1ccc(C(=O)N/C(=C\c2cccc([N+](=O)[O-])c2)C(=O)NCC(C)C)cc1 | – | –
COc1ccc(C2Nc3ccccc3C(=O)N2c2ccc(Cl)cc2)cc1OC (centres undefined) | – | –
CCCOc1ccc(N2C(=O)C3C4C=CC(C4=C(C)C)C3C2=O)cc1 (centres undefined) | – | –
COc1ccc(/C=C2/SC(=S)NC2=O)cc1OCc1ccc(Cl)cc1 | – | –
CCc1ccc(OCC(=O)Nc2cccc(OC)c2)cc1 | 0.739 | –
SMILES | Cy5 interf NS3h | HCV NS3h FP
COc1ccc(-c2noc(COc3ccc(Br)cc3)n2)cc1 | – | –
COc1ccc(N2C(=O)c3ccc(C(=O)Nc4ccccc4I)cc3C2=O)cc1 | – | –
Cc1ccc(-n2nc(C)c(-c3cccc([N+](=O)[O-])c3)c2C)cc1C | – | –
O=C(Nc1ccc(Cl)c(Cl)c1)c1nn2c(c1Br)NC(c1cccs1)CC2C(F)(F)F (centres undefined) | – | –
CC1=NN(c2ccccc2)C(=O)/C1=C/c1ccc(-c2ccc(C(=O)O)cc2)o1 | – | –
CC(=O)c1ccc2c(c1)c1ccccc1n2C | – | –
Cc1ccc(C(=O)N/C(=C\c2ccccc2F)c2nc(=S)[nH][nH]2)cc1 | – | –
Cc1ccc(/C(N)=N\OC(=O)c2ccc(Cl)cc2Cl)cc1 | – | –
C/C(=C\C(=O)c1ccc(Cl)cc1)Nc1cc(C)ccc1Cl | – | –
CC(=O)Nc1ccc2oc(-c3cccc(Cl)c3)nc2c1 | 1.2 | –
O=[N+]([O-])c1ccc(Cl)cc1NCCOc1ccc(F)cc1 | 0.688 | –
CC12CC3(C)CC(C)(C1)CC(C(=O)NCCO)(C2)C3 | 1.27 | –
O=C(Nc1cc(Cl)cc(Cl)c1)c1cccc(Cl)c1Cl | – | –
CCOC(=O)Nc1ccc(Br)cc1C(c1ccccc1)N(CC(=O)OC)C(=O)OCC (centres undefined) | – | –
COc1cccc(C(=O)Nc2ccc(Br)cc2C(=O)O)c1 | – | –
COc1ccc(N2C(=O)C=C(Nc3ccccc3)C2=O)cc1 | – | –
CC1CCN(CCCCOc2c(Cl)cccc2Cl)CC1 | 0.79 | –
O=S(=O)(c1ccc2c(c1)C(=NO)c1cc(S(=O)(=O)N3CCCC3)ccc1-2)N1CCCC1 | – | –
O=[N+]([O-])c1ccccc1NC(=NS(=O)(=O)c1ccc(Cl)cc1)c1ccccc1 | 0.69 | –
